Legend:
[1] = target: Tumor necrosis factor receptor superfamily member 10B (Homo sapiens) (UniProt O14763); assay: viability loss of caspase-8 NB7 cells with TRAIL – with/without TRAIL, luminescence panel, confirmation (AID 651596); settings: NB7 neuroblastoma + caspase-8, TRAIL sensitization, NB7 Caspase-8, with TRAIL, mean of runs, at 10 µM, stronger effect = higher value
[2] = as above; settings: NB7 neuroblastoma + caspase-8, without TRAIL, NB7 Caspase-8, without TRAIL, mean of runs, at 10 µM

Chain of Tumor necrosis factor receptor superfamily member 10B (Homo sapiens) (O14763 whole entry, looked up): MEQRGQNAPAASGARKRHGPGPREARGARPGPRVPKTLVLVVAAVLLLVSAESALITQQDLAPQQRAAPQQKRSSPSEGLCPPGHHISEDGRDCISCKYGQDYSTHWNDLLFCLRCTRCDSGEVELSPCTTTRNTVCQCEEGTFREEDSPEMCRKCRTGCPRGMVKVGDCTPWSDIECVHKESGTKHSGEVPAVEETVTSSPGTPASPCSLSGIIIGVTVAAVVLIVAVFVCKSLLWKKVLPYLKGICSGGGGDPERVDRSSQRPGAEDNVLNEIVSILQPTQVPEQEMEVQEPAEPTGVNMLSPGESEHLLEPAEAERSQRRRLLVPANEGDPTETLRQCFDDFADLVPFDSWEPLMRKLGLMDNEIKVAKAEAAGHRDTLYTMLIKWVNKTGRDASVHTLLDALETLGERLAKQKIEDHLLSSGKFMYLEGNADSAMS

| Structure (SMILES) | activity [1] [%] | activity [2] [%] |
| --- | --- | --- |
| O=C(NC(=S)Nc1ccc(Br)cn1)c1cccs1 | 71.7 | 73.2 |
| O=C(/C=C/C(Cl)(Cl)Cl)Nc1ccc(Cl)cc1 | 98.8 | 98.9 |
| Cc1cc(C(=O)COC(=O)c2n[nH]c3ccccc23)c(C)n1CC1CCCO1 (stereo not drawn) | 77.5 | 75.2 |
| CC1(C)N=C(N)N=C(N)N1c1ccc(OCC(=O)N2CCOCC2)c(Cl)c1 | 81.6 | 86 |
| Fc1ccc(-c2nnc(-c3ccc(Cl)cc3Cl)o2)cc1 | 85.4 | 84.5 |
| Cc1nnc(NC(=O)c2ccc(S(=O)(=O)C(F)F)cc2)s1 | 43.1 | 42.9 |
| N=c1oc2cc(O)ccc2cc1C(=O)Nc1ccc(Cl)cc1 | 34.3 | 39.3 |
| COc1ccccc1N1CCN(c2ccc(-c3ccccc3)nn2)CC1 | 80.9 | 86.2 |
| c1cncc(-c2nc3cc4ccccc4cc3[nH]2)c1 | 66.7 | 57.3 |
| C#Cc1cccc(Nc2nc(NCc3ccccc3OC)nc3ccsc23)c1 | 52.1 | 37.5 |
| O=C(N/N=C/c1ccc2ncccc2c1)c1ccco1 | 75.7 | 70.7 |
| COc1ccc(OCC(=O)N/N=C(\C)c2cc3ccccc3o2)cc1 | 62.8 | 70.2 |
| N/C(=N\OC(=O)c1ccccc1)c1ccn[nH]1 | 68.7 | 68.1 |
| CCN(CC)S(=O)(=O)c1cc(NC(=O)Cn2ncc(Cl)c(Cl)c2=O)ccc1C | 99.5 | 99.6 |
| COc1ccc(-c2cc3cccc(OC)c3oc2=O)cc1 | 81.8 | 80.2 |
| Cc1ccc(-c2nc(N/N=C/c3cccc([N+](=O)[O-])c3)c3ccccc3n2)cc1 | 70.8 | 63.5 |
| COc1cc(/C=N/NC(=O)COc2ccc(C)cc2)ccc1OC(=O)c1cccs1 | 58.4 | 48.5 |
| CNc1nc(N/N=C/c2cc([N+](=O)[O-])ccc2F)nc(Nc2ccccc2)n1 | 71.5 | 86.5 |
| CCOc1ccc(C(=O)Nc2cc(C)on2)cc1 | 64.9 | 61.7 |
| O=C(Nc1ccc(N2CCN(Cc3ccccc3F)CC2)cc1)c1ccc([N+](=O)[O-])o1 | 99 | 98.8 |
| Nc1ccccc1C#CC(=O)c1ccccc1 | 33.9 | 94.2 |
| Cc1ccccc1-n1nnnc1Sc1nnnn1-c1ccccc1 | 46.1 | 91.3 |
| Cc1ccccc1C(=O)O/N=C(\N)c1ccncc1 | 61.6 | 76.3 |
| Clc1ccc(-c2nc(-c3ccccn3)no2)cc1Cl | 77.5 | 74.5 |

— PubChem BioAssay
